Screening results deposited in PubChem BioAssay by several laboratories.
Exocytosis inh: LAMP-1 surface exposure blockers, TALL-104 cells – cell-based, flow cytometry, MLPCN library, primary screen. TALL-104 LAMP-1 surface exposure; cells stimulated with thapsigargin and PMA. inhibition, % at 10 µM. 0.66% of 360,000 active;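 active = inhibition above about 55%, limit read from the data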
GRK2 aptamer HTS: compounds blocking aptamer binding on GRK2 – biochemical, human GRK2, bead flow cytometry, HTS, primary screen; Beta-adrenergic receptor kinase 1 (Homo sapiens), P25098; FAM-aptamer displacement from GRK2; inhibition of aptamer binding, % at 10 µM; 0.59% of 330,000 active; AID 488847, 2010;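 active = inhibition of aptamer binding above 40%, roughly 3 SD of noise, on plates passing a quality check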;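 also: median bead fluorescence of bound FAM aptamer so fluorescent compounds give negative values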
NadD block: inhibitors of S. aureus NadD, primary screen, biochemical, colorimetric, uHTS. 0.78% of 360,000 active. AID 602399, 2012. inhibition, % at 20 µM. purified NadD enzyme, colorimetric absorbance read-out; in the data active = inhibition above about 26%
PP1 inh: PP1-alpha phosphatase inhibitors, primary screen, counter-screen for PP5 inhibitor project, biochemical, fluorescence, OMFP substrate, single point; purified PP1alpha; inhibition, % at 6.7 µM; 0.9% of 320,000 active; AID 2235, 2010;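 active = inhibition above the mean inhibition of all tested compounds plus 3 SD, computed separately for each screening campaign, cut at about 15% in these data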
Target sequence (P62136 whole entry, looked up): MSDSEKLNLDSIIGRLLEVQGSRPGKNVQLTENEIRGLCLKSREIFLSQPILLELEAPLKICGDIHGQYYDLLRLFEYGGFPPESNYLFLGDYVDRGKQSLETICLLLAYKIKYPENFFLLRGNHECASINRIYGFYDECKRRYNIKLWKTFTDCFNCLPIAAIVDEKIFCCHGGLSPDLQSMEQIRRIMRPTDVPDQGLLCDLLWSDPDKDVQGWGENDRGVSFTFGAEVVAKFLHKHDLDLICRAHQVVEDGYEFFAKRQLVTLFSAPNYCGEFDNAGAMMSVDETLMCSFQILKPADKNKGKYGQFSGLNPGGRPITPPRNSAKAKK
Beta2AR agonist: beta2AR agonists driving receptor internalization, primary screen, cell-based, FAP fluorogen, flow cytometry; Am2.2-beta2AR cells; 0.43% of 340,000 active; response, % (test concentration not listed); AID 504454, 2011; Beta-2 adrenergic receptor (Homo sapiens), P07550;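 active = response above a set limit, near 3 SD of response in nonfluorescent compounds, cut at about 42% in these data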
Exocytosis CP01: inhibitors of lytic granule exocytosis, confirmation, TALL-104 cells, flow cytometry, Cherry Pick01. AID 651954, 2012. LAMP-1 externalization; stimulated with PMA plus thapsigargin. shares compounds with Exocytosis inh. inhibition, % at 10 µM. 11% of 1,500 active; in the data active = inhibition above about 60%
Of the large screens only hits and unclear results are named; the others gave an inactive call (follow-up assays come after a bar, where shown). Rows were chosen to be rich in hits. Some 2.9% of all compounds tested hit in one or more screens of this group.

CCOc1ccc(S(=O)(=O)n2cc(-c3ccccc3)c(N)n2)cc1	Exocytosis inh 67 | Exocytosis CP01 inactive
Cc1ccc(C(C)(C)NC(=O)C2CCC(=O)N(CC3CCCCC3)C2)cc1 (centres undefined)	none
COC(=O)c1nc(-c2ccccc2)nc(-c2ccccc2)c1C(=O)OC	none
O=C(NCc1ccccc1Cl)c1cc(C(=O)C2CC2)c[nH]1	Exocytosis inh 60.9 | Exocytosis CP01 inactive
CSC1=NC(C)(C)C=C(/C=C/c2ccc(Cl)cc2Cl)N1	Exocytosis inh 74.7 | Exocytosis CP01 inactive
Clc1ccc(C2Nc3cccc4cccc(c34)N2)c(Cl)c1	Exocytosis inh 74 (no result: GRK2 aptamer HTS, PP1 inh) | Exocytosis CP01 inactive
COc1ccc(Nc2nc(N3CCN(S(C)(=O)=O)CC3)nc3ccccc23)c(OC)c1	none
COc1ccccc1N(CC(=O)NCCSCc1ccc(C)cc1)S(=O)(=O)c1ccccc1	none
CC(c1ccccc1)n1c(SCC(=O)Nc2ccccc2)n[nH]c1=O (centres undefined)	none
COc1ccc(C(C(=O)NCc2ccccc2)N(C(=O)c2snc(C(N)=O)c2N)c2ccccc2OC)cc1 (centres undefined)	Exocytosis inh 64.9 | Exocytosis CP01 inactive
Cc1ccc(S(=O)(=O)N2CCCCC2)cc1NC(=O)c1cc2ccccc2o1	none
CCn1cc(CN2CCc3c([nH]c4ccccc34)C2c2cccc(OC)c2OC)c(C)n1 (centres undefined)	Exocytosis inh 59.1 | Exocytosis CP01 inactive
O=C(N=C1SC2CS(=O)(=O)CC2N1Cc1ccc(F)cc1)C1CCCO1 (centres undefined)	none
O=C(CNS(=O)(=O)c1cccc(C(F)(F)F)c1)NC1CCCCCC1	none (no result: PP1 inh)
Oc1ccccc1CN1CCCC(N2CCN(c3cccc(C(F)(F)F)c3)CC2)C1 (centres undefined)	Exocytosis inh 68.2 | Exocytosis CP01 inactive
c1ccc(C(NCCNC(c2ccccc2)c2ccccc2)c2ccccc2)cc1	Exocytosis inh 80 | Exocytosis CP01 inactive
CCc1ccc(/C=C2/Sc3ccccc3N(CC(=O)NCCCN3CCOCC3)C2=O)cc1	Exocytosis inh 66 | Exocytosis CP01 63
O=C(COc1ccc(Br)cc1CNCCc1ccccc1)NCc1ccccc1	Exocytosis inh 66.9 | Exocytosis CP01 inactive
COc1cccc(CNC(=O)C2CCN(S(=O)(=O)c3ccc(Br)s3)CC2)c1	Exocytosis inh 63 | Exocytosis CP01 inactive
COc1cccc(CC2(CO)CCCN(Cc3ccc(OC)c(C)c3OC)C2)c1 (centres undefined)	Exocytosis inh 60 | Exocytosis CP01 inactive
COc1cccc(N2CCN(C(=O)c3ccc(OC)c(S(=O)(=O)NC4CC4)c3)CC2)c1	none (no result: GRK2 aptamer HTS, PP1 inh, Beta2AR agonist)
Cc1cccc(Oc2sc(C(=O)c3ccccc3)c(N)c2C#N)c1C	Exocytosis inh 65.6 | Exocytosis CP01 inactive
Clc1cccc(Cc2c(-c3ccco3)nc3c4ccccc4ccn23)c1	Exocytosis inh 96 (no result: GRK2 aptamer HTS, PP1 inh, Beta2AR agonist) | Exocytosis CP01 inactive
Cc1cccc(C)c1NC(=O)C(CCc1ccccc1)N1CCC(c2ccccc2)CC1 (centres undefined)	none (no result: GRK2 aptamer HTS, NadD block, PP1 inh, Beta2AR agonist)
COC(=O)c1ccc(OCC(O)CNCC(c2ccc(OC)cc2)N(C)C)c(OC)c1 (centres undefined)	none
CCN(CC)S(=O)(=O)c1ccc(S(=O)(=O)N2CCC(N3CCCCC3)CC2)cc1	Exocytosis inh 62.1 | Exocytosis CP01 inactive
COc1cc(C(=O)N2CCCC(c3cc(C(=O)NCc4ccc(F)cc4)no3)C2)cc(OC)c1C (centres undefined)	none (no result: GRK2 aptamer HTS, PP1 inh, Beta2AR agonist)
CC1CCN(S(=O)(=O)c2ccc(C(=O)Nc3nnc(-c4ccncc4)o3)cc2)CC1	none
CCc1cccc(CC)c1NC(=O)c1cccc(NC(=O)c2ccccc2)c1	none
O=C(CCN1CCN(c2ccccc2)CC1)c1ccc(Cl)cc1	Exocytosis inh 79 | Exocytosis CP01 inactive
O=C(O)Cc1sc(N/N=C\c2ccncc2)nc1-c1ccccc1	none
O=S(=O)(Nc1cc(Sc2ncn[nH]2)c(O)c2ccccc12)c1ccccc1	Exocytosis inh 101 (no result: GRK2 aptamer HTS, PP1 inh) | Exocytosis CP01 103
CCCCC[C@@H](C)N1C[C@@H](COCc2ccccc2)Oc2cc(N3CC[C@@H](N(C)C)C3)ccc2S1(=O)=O	Exocytosis inh 58.1 (no result: GRK2 aptamer HTS, PP1 inh, Beta2AR agonist) | Exocytosis CP01 68.1
CCCCn1c(N)c(N(CC(C)C)C(=O)CSCc2ccc(Cl)c(Cl)c2)c(=O)[nH]c1=O	none
Cc1oc(=O)c(NC(=O)c2cccc(Cl)c2)cc1C(=O)c1ccccc1	Exocytosis inh 96.9 | Exocytosis CP01 inactive
CCOC(=O)c1c2c(n(Cc3ccccc3)c1C)C(=O)C(=O)c1ccccc1-2	Exocytosis inh 99 (no result: GRK2 aptamer HTS, PP1 inh) | Exocytosis CP01 inactive
CN1CCN(c2ccc(Nc3ccnc4cc(Cl)ccc34)cc2)CC1	Exocytosis inh 66.9 | Exocytosis CP01 inactive
O=c1oc2ccccc2c2c1nc(C(F)(F)F)n2-c1ccccc1	Exocytosis inh 66.7 | Exocytosis CP01 inactive
Cc1cc(C)n(-c2nc(SCCN(C)C)c3c4c(sc3n2)CCCC4)n1	Exocytosis inh 70 | Exocytosis CP01 inactive
N#Cc1ccc(CSc2ccccn2)c(Cl)c1	Exocytosis inh 81 | Exocytosis CP01 inactive
c1ccc2c(c1)COc1c3ncccc3nn1-2	none (no result: GRK2 aptamer HTS, PP1 inh, Beta2AR agonist)
O=C(Nc1cccc(Cl)c1)c1ccc2c(c1)OCCO2	Exocytosis inh 61.4 | Exocytosis CP01 inactive
Cc1c(C(=O)N(C)CCCCN2CCOCC2)oc2c(F)cccc12	none
Cc1cncn1CCc1nc2c3ccccc3nc(SCC(=O)Nc3cccc(Cl)c3)n2n1	Exocytosis inh 68 | Exocytosis CP01 81
CC(C)NC(=O)c1ccccc1NS(=O)(=O)c1ccc(Br)s1	Exocytosis inh 59 (no result: GRK2 aptamer HTS, PP1 inh) | Exocytosis CP01 inactive
O=C(N[C@@H](Cc1ccccc1)C(=O)O)c1ccc(C(F)(F)F)cc1	Exocytosis inh 84.5 | Exocytosis CP01 inactive
CN(CC(=O)Nc1ccccc1Cl)C(=O)Cn1cc(C(F)(F)F)cc(Cl)c1=O	none
COc1ccc(C(C)(O)c2nc(-c3cccc(F)c3)cs2)cc1 (centres undefined)	none (no result: GRK2 aptamer HTS, PP1 inh, Beta2AR agonist)
Cc1ccc(Nc2nc(-c3sc(NC(=O)c4cccc(Cl)c4)nc3C)cs2)cc1	none (no result: Exocytosis inh, NadD block, Beta2AR agonist)
O=c1c2c3c(sc2nc(N2CCNCC2)n1CCc1ccccc1)CCCCC3	Exocytosis inh 60 | Exocytosis CP01 inactive
Cc1ccc(S(=O)(=O)N2CCN(Cc3cccc(F)c3)CC2)cc1	none
CCCc1cc(C(=O)N/N=C/c2cccn2C)cs1	none
CCC(=O)Nc1ccc2c(c1)OCCO2	none
Cc1nn(CC(=O)NCCCN2CCC(Cc3ccccc3)CC2)c(=O)c2cc(-c3ccccc3)nn12	Exocytosis inh 87.3 | Exocytosis CP01 inactive
